Data published in PubChem BioAssay.
For some assays here: Measured potencies and affinities stand elsewhere. Activity calls are given as the source filed them. How the calls were made is not given here.

Biological target: Plasmodium falciparum protein kinase 6 (PK6, PF3D7_1337100) (UniProt Q8IDW1)
Test: PfPK6 kinase inhibitors, biochemical, TCAMS library (AID 1159586)
Details: recombinant PfPK6, Kinase-Glo ATP depletion luminescence

Plasmodium falciparum protein kinase 6 (PK6, PF3D7_1337100), sequence (Q8IDW1 1-305): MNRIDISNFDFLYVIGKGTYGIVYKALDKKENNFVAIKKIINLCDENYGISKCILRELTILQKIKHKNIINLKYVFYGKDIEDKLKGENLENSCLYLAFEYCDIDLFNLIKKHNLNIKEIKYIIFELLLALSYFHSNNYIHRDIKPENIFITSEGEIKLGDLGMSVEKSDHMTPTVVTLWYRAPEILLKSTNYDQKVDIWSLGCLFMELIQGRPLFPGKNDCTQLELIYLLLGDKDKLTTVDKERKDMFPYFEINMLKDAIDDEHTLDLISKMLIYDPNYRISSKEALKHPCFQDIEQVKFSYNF

outcome, inactive:
Cc1cccc(NC(=O)NC2CCN(CCCCCNC(=O)/C=C/c3ccc(Cl)c(Cl)c3)CC2)c1, CCOC(=O)c1ccc(N=C2SC(=Cc3cc(Br)ccc3O)C(=O)N2C)cc1, Cc1cc(N(C)C)nc(Nc2ccc(NC(=O)CCc3ccccc3)cc2)n1, O=C(NC1CCCC1)c1ccc(N2CCC(NCc3cccc(C(F)(F)F)c3)CC2)cc1, Cc1cccc2[nH]c(-c3ccc(-c4ccc(NC(=O)Nc5ccc(Cl)c(Cl)c5)cc4)cc3)nc12, CNCCNCc1cccc(-c2cccc(-c3nc4c(C)cccc4[nH]3)c2)c1, NC1=NC2(CCCCC2)N(OCCOc2ccc(Cc3ccccc3)cc2)C(N)=N1, CCCC(C)Nc1nc(C)cc(N[C@@H](CC(C)C)C(=O)Nc2ccc(OC)cc2)n1 (stereo not given in full), Nc1nccc2ccc(-c3cccc(O)c3)cc12, CN(Cc1cc(C(F)(F)F)cc(C(F)(F)F)c1)C(=O)C(Cc1ccc(F)cc1)C1CCCNC1 (stereo not given), COc1ccc(-c2c(-c3ccc(OCc4ccccc4)cc3O)n[nH]c2C(F)(F)F)cc1, Cc1nc(C)c(CC(=O)Nc2ccc(-c3cccc(-c4nc5ccc(C(F)(F)F)cc5[nH]4)c3)cc2)s1, CC(Cc1ccc(Cl)cc1)Nc1nc(NC2CCCC2)nc(N2CCC(C#N)(c3ccccc3)CC2)n1 (stereo not given), O=C(c1cc2ccccc2o1)N1CCc2cc3nccc(N4CCN5CCC[C@H]5C4)c3cc21, COc1cc(NC(=O)Nc2ccc(Br)cc2C(=O)Nc2ccc(Br)cc2)cc(OC)c1OC, COc1ccc2nccc([C@@H](O)CN3CCC(NC/C=C/c4cccnc4)CC3)c2c1, CC(C)(C)C(=O)Nc1ccc(C(=O)Nc2cccc(-c3nc4ccccc4[nH]3)c2)cc1, COc1ccc(Nc2ncc3c(-c4cccc(NC(=O)Cc5ccc(F)cc5)c4)c[nH]c3n2)cc1OC, OCC1CCN(Cc2ccc(-c3ccc(-c4nc5ccc(C(F)(F)F)cc5[nH]4)cc3)cc2)CC1, CN(C)CCOc1cc(NC(=O)Nc2ccc(Cl)cc2C(F)(F)F)ccc1I, NC(N)=NN=CC(=O)Nc1cccc(C(F)(F)F)c1, Cc1cc(Nc2cccc(C(F)(F)F)c2)nc(NCc2ccccc2)n1, COc1ccc2nccc([C@@H](O)CN3CCC(NCc4cc5c(Cl)cccc5[nH]4)CC3)c2c1, Fc1ccc2[nH]c3c(NCCCN4CCOCC4)ncnc3c2c1, Cc1cc(N2CCC(C)CC2)nc2cc(O)ccc12, COc1ccc2nccc([C@@H](O)CN3CCC(NCc4ccc5sc(=O)[nH]c5c4)CC3)c2c1, COc1ccc(S(=O)(=O)N(CC(=O)NN=C(C)c2cccs2)c2cc(C)cc(C)c2)cc1OC, CC(C)CNCc1ccc(-c2ccccc2CNC2CCN(Cc3ccccc3)CC2)cc1, COc1ccc(CCn2c(=N)c(C(=O)NCc3cccnc3)cc3c(=O)n4ccccc4nc32)cc1, Cc1ccccc1C(O)CNc1ccnc(Nc2cccc(C#N)c2)n1 (stereo not given), COc1ccc(NC(=O)NC2CCN(c3ccnc4cc(Cl)ccc34)CC2)cc1, COc1ccccc1C(=O)Nc1cccc(N2CCC(NCc3ccc(-n4cccn4)cc3)CC2)c1, CC(C)(C)CCN1CCC(NC(=O)c2ccc(-c3cccc(C(F)(F)F)c3)s2)CC1, N#Cc1ccc(-c2nc(CO)c(C(=O)NCCCCN3CCC(c4ccc5c(c4OCC(N)=O)CCCC5)CC3)s2)cc1, O=C(/C=C/c1ccc(Cl)c(Cl)c1)NCCCCCN1CC[C@H](NC(=O)Nc2ccc(Oc3ccccc3)cc2)C1, COCCC[C@H]1C(=O)O[C@H]2CCC[C@@H]21, CN(C)Cc1ccc(-c2cccc(NC(=O)c3ccc(Cl)cc3)c2)cc1, O=C(NCCCCCN1CCC(c2c[nH]c3ccccc23)CC1)Nc1cccc(Cl)c1, Fc1ccc2nc(-c3ccc(-c4ccc(CNCc5ccccc5)cc4)cc3)[nH]c2c1, CN(C)c1ccc(N=C2N=C(Nc3ccc(N(C)C)cc3)c3ccccc32)cc1

Biological target: Protein kinase 7 (PK7), Plasmodium falciparum 3D7 (PF3D7_0213400) (UniProt Q7YTF7)
Test: inhibition of Plasmodium PK7 catalytic activity – biochemical, TCAMS antimalarial set, Kinase-Glo luminescence (AID 1159587)
Details: recombinant PfPK7, Kinase-Glo ATP depletion luminescence

Protein kinase 7 (PK7), Plasmodium falciparum 3D7 (PF3D7_0213400), sequence (Q7YTF7 1-343): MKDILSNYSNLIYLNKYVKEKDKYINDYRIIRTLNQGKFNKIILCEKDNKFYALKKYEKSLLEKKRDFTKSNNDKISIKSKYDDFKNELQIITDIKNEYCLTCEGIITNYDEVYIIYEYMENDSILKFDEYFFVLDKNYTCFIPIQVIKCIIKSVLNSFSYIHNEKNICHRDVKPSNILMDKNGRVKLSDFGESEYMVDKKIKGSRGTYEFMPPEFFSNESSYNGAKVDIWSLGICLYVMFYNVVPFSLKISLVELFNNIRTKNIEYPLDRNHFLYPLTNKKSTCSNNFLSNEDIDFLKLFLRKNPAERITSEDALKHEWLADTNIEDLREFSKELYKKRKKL

outcome, inactive:
Cc1cccc(NC(=O)NC2CCN(CCCCCNC(=O)/C=C/c3ccc(Cl)c(Cl)c3)CC2)c1, CCOC(=O)c1ccc(N=C2SC(=Cc3cc(Br)ccc3O)C(=O)N2C)cc1, Cc1cc(N(C)C)nc(Nc2ccc(NC(=O)CCc3ccccc3)cc2)n1, O=C(NC1CCCC1)c1ccc(N2CCC(NCc3cccc(C(F)(F)F)c3)CC2)cc1, Cc1cccc2[nH]c(-c3ccc(-c4ccc(NC(=O)Nc5ccc(Cl)c(Cl)c5)cc4)cc3)nc12, CNCCNCc1cccc(-c2cccc(-c3nc4c(C)cccc4[nH]3)c2)c1, NC1=NC2(CCCCC2)N(OCCOc2ccc(Cc3ccccc3)cc2)C(N)=N1, CCCC(C)Nc1nc(C)cc(N[C@@H](CC(C)C)C(=O)Nc2ccc(OC)cc2)n1 (stereo not given in full), Nc1nccc2ccc(-c3cccc(O)c3)cc12, CN(Cc1cc(C(F)(F)F)cc(C(F)(F)F)c1)C(=O)C(Cc1ccc(F)cc1)C1CCCNC1 (stereo not given), COc1ccc(-c2c(-c3ccc(OCc4ccccc4)cc3O)n[nH]c2C(F)(F)F)cc1, Cc1nc(C)c(CC(=O)Nc2ccc(-c3cccc(-c4nc5ccc(C(F)(F)F)cc5[nH]4)c3)cc2)s1, CC(Cc1ccc(Cl)cc1)Nc1nc(NC2CCCC2)nc(N2CCC(C#N)(c3ccccc3)CC2)n1 (stereo not given), O=C(c1cc2ccccc2o1)N1CCc2cc3nccc(N4CCN5CCC[C@H]5C4)c3cc21, COc1cc(NC(=O)Nc2ccc(Br)cc2C(=O)Nc2ccc(Br)cc2)cc(OC)c1OC, COc1ccc2nccc([C@@H](O)CN3CCC(NC/C=C/c4cccnc4)CC3)c2c1, CC(C)(C)C(=O)Nc1ccc(C(=O)Nc2cccc(-c3nc4ccccc4[nH]3)c2)cc1, COc1ccc(Nc2ncc3c(-c4cccc(NC(=O)Cc5ccc(F)cc5)c4)c[nH]c3n2)cc1OC, OCC1CCN(Cc2ccc(-c3ccc(-c4nc5ccc(C(F)(F)F)cc5[nH]4)cc3)cc2)CC1, CN(C)CCOc1cc(NC(=O)Nc2ccc(Cl)cc2C(F)(F)F)ccc1I, NC(N)=NN=CC(=O)Nc1cccc(C(F)(F)F)c1, Cc1cc(Nc2cccc(C(F)(F)F)c2)nc(NCc2ccccc2)n1, COc1ccc2nccc([C@@H](O)CN3CCC(NCc4cc5c(Cl)cccc5[nH]4)CC3)c2c1, Fc1ccc2[nH]c3c(NCCCN4CCOCC4)ncnc3c2c1, Cc1cc(N2CCC(C)CC2)nc2cc(O)ccc12, COc1ccc2nccc([C@@H](O)CN3CCC(NCc4ccc5sc(=O)[nH]c5c4)CC3)c2c1, COc1ccc(S(=O)(=O)N(CC(=O)NN=C(C)c2cccs2)c2cc(C)cc(C)c2)cc1OC, CC(C)CNCc1ccc(-c2ccccc2CNC2CCN(Cc3ccccc3)CC2)cc1, COc1ccc(CCn2c(=N)c(C(=O)NCc3cccnc3)cc3c(=O)n4ccccc4nc32)cc1, Cc1ccccc1C(O)CNc1ccnc(Nc2cccc(C#N)c2)n1 (stereo not given), COc1ccc(NC(=O)NC2CCN(c3ccnc4cc(Cl)ccc34)CC2)cc1, COc1ccccc1C(=O)Nc1cccc(N2CCC(NCc3ccc(-n4cccn4)cc3)CC2)c1, CC(C)(C)CCN1CCC(NC(=O)c2ccc(-c3cccc(C(F)(F)F)c3)s2)CC1, N#Cc1ccc(-c2nc(CO)c(C(=O)NCCCCN3CCC(c4ccc5c(c4OCC(N)=O)CCCC5)CC3)s2)cc1, O=C(/C=C/c1ccc(Cl)c(Cl)c1)NCCCCCN1CC[C@H](NC(=O)Nc2ccc(Oc3ccccc3)cc2)C1, COCCC[C@H]1C(=O)O[C@H]2CCC[C@@H]21, CN(C)Cc1ccc(-c2cccc(NC(=O)c3ccc(Cl)cc3)c2)cc1, O=C(NCCCCCN1CCC(c2c[nH]c3ccccc23)CC1)Nc1cccc(Cl)c1, Fc1ccc2nc(-c3ccc(-c4ccc(CNCc5ccccc5)cc4)cc3)[nH]c2c1, CN(C)c1ccc(N=C2N=C(Nc3ccc(N(C)C)cc3)c3ccccc32)cc1
